Compound activity as filed in PubChem BioAssay.
TGFb inhibitor = qHTS for Inhibitors of TGF-b | HepG2 CAGA-GFP TGF-b/SMAD3 reporter, GFP fluorescence, 18 h; TGF-beta stimulated, 500 pg/mL final | Potency, µM (top dose mostly 46.1 µM), inactives show at the top dose activity, negative = inhibition, most hits filed as inhibitors | 410,000 tested, 1.2% active | AID 588855, 2011; further: on the % scale 0 is the no-effect control and ±100 the full control effect; nearly all actives have a fitted effect of over 65% in size
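HEPG2 CAGA-GFP, 1000 cells/well; 2 h settle, 37 C; cpd via pin tool; TGF-b 500 pg/mL final; 18 h, 37 C; GFP imaging ex488/em500-530; %Activity normalised to -TGF-b and +DMSO controls; CRC fit, curve class.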
HT1080-NT tox = qHTS for induction of synthetic lethality in tumor cells producing 2HG: qHTS for the HT-1080-NT fibrosarcoma cell line | 360,000 tested, 1.6% active | Potency, µM (top dose mostly 46.1 µM), without a hit: top-dose activity, negative = less viability, hits mostly cytotoxic | AID 686970, 2013 | HT-1080-NT fibrosarcoma viability, CellTiter-Glo ATP luminescence, 48 h;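 further: NT is the 2HG producing partner of a matched IDH1 knockdown line; 0% = DMSO-treated cells and -100% = media-only wells without cells; nearly all actives have a fitted effect of over 55% in size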
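Viability by CellTiter-Glo luminescence after 48 h compound exposure at 37C of HT-1080-NT cells (750/well, RPMI, 5% FBS). % activity scaled between DMSO wells and medium-only wells, then curve-fitted and categorized by curve class.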
HT1080 IDH1KD tx = qHTS for induction of synthetic lethality in tumor cells producing 2HG: qHTS for the HT-1080-IDH1KD cell line; HT-1080 IDH1 knockdown viability, ATP luminescence, 48 h; Potency, µM (doses to about 46.1 µM), for inactives: top-dose activity, negative = toxicity, hits mostly cytotoxic; 360,000 tested, 2% active; AID 686971, 2013;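 further: 0% = DMSO wells and -100% = cell-free medium wells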
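After a 2 h attachment period, IDH1KD HT-1080 cells took pin-transferred compound for 48 h at 37 °C; ATP-based luminescence after 10 min room-temperature reagent incubation reported viability.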
DT40 TDP1 CPT = qHTS for Inhibitors of human tyrosyl-DNA phosphodiesterase 1 (TDP1): qHTS in cells in presence of CPT. chicken DT40 Tdp1-/-;hTDP1 cells + 20 nM CPT, ATP luminescence, 48 h. Potency, µM (highest dose often 46.2 µM), without a hit: top-dose activity change, negative = growth inhibition, usual class: inhibitors. 420,000 tested, 12% active; further: on the % scale 0 is the no-effect control and ±100 the full control effect; nearly all actives have a fitted effect of over 55% in size
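Cell growth measured by CellTiter-Glo luminescence after a minimum 48 h, 37 C compound exposure with 20 nM CPT in Tdp1-knockout DT40 cells stably expressing hTDP1, seeded 400/well; qHTS titration format.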
HepG2 tox = qHTS for Inhibitors of TGF-b: Cytotox Counterscreen | HepG2 CAGA-GFP viability, ATP luminescence, 18 h | Potency, µM (series often up to 46.1 µM), for the others: at the highest dose activity change, negative = cytotoxicity, actives largely listed as cytotoxic | 410,000 tested, 0.76% active
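HepG2 CAGA-GFP cells (1000/well, DMEM with 1% FBS) received compound, then TGF-beta at 500 pg/mL final, and were incubated 18 hours at 37 degrees C. Viability was read by CellTiter-Glo luminescence. Media-only wells were set as complete cell-killing and DMSO as no toxicity.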
DT40 TDP1 no CPT = qHTS for Inhibitors of human tyrosyl-DNA phosphodiesterase 1 (TDP1): qHTS in cells in absence of CPT; DT40 Tdp1-/- hTDP1 cells, no CPT, ATP luminescence, 48 h; Potency, µM (top dose mostly 46.2 µM), inactives show top-dose activity change, negative = growth inhibition, usual class: inhibitors; 420,000 tested, 15% active; AID 686978, 2013; further: on the % scale 0 is the no-effect control and ±100 the full control effect; nearly all actives have a fitted effect of over 55% in size
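DT40 Tdp1-/-;hTDP1 cells, no CPT (DMSO vehicle only), 400 cells/well; compounds pin-transferred; ≥48 hr, 37 °C; CellTiter-Glo 30 min RT dark, luminescence read.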
An asterisk follows results filed as active; ? = inconclusive; . = no result shown; ! = not confirmed by another sample; [ ] = remark or other dose. Sampled rows, rich in hits. Any-hit rate of the full collection: about 17%. The call rests on the fitted dose curve; in most records, active means well fitted curve in the direction sought with a large enough effect; inconclusive means small, poorly fitted or top-dose-only effect, or another doubt; inactive means no such curve, though single readings can be large; an effect the other way counts as inactive or inconclusive. Potency means the concentration at half of the fitted maximal effect.

SMILES	TGFb inhibitor	HT1080-NT tox	HT1080 IDH1KD tx	DT40 TDP1 CPT	HepG2 tox	DT40 TDP1 no CPT
CCOC(=O)Cc1csc(N/C(=N/S(=O)(=O)c2ccc(Cl)cc2)c2ccccc2)n1	-3.1%	-6.2%	-4.9%	?	-9.4%	29.1µM*
Cc1ccc(-n2nnnc2-c2cccs2)cc1[N+](=O)[O-]	17.2%	-0.2%	-1.7%	23.2%	5.4%	0.7%
O=C(Nc1ccc(F)cc1)NC1CCCc2ccccc21 (configuration not stated)	-12.7%	-0.8%	-5.3%	-24.7%	-1.6%	-2.0%
O=C(NCCNC(=O)c1ccc(-c2cccc(Cl)c2)o1)c1cnccn1	-1.2%	-7.5%	0.2%	?	-3.5%	?
COc1ccc(Br)cc1S(=O)(=O)Nc1cc(-c2cn3ccccc3n2)ccc1C	-13.1%	.	.	?	-35.1%	13µM*
O=C(CSc1nc2ccccc2c(=O)n1CCCN1CCOCC1)Nc1ccc(Br)cc1	-4.2%	?	13µM*	?	-19.6%	?
Cc1nc(NC(=O)c2cccc(Cl)c2)sc1C(=O)N1CCCCC1	-4.9%	-4.2%	0.4%	18.4µM*	-6.1%	18.4µM*
Cc1cccc(N(C(=O)Nc2ccc(Cl)cc2)C2=NCC(C)S2)n1 (configuration not stated)	32.4%	-0.7%	-12.4%	1.2%	-21.3%	-0.1%
COc1cccc(CN2CCC3(CCC(CNC(=O)c4cc(C)nn4C)O3)CC2)c1OC (configuration not stated)	.	.	.	4.0%[9.04 µM]	.	-19.7%
Cc1ccc(NC(=O)CSc2nnc(-c3nnn(-c4ccc(F)cc4)c3C)o2)cc1Br	0.2%	.	.	?	-10.6%	-12.8%
CCOc1ccc2c(c1)C(C)=CC(C)(C)N2	-3.9%	6.1%	-4.4%	13.3µM*!	-8.4%	?
CCOC(=O)C(=O)NNc1ccc(F)cc1	14.4%	11.6µM*	8.2µM*	18.0%	4.9%	0.2%
CN1CCN(c2ccc(-c3cc(NC=O)c4ncc(-c5ccc(F)c(Cl)c5)n4c3)cc2)CC1	20µM*	?	?	11.6µM*	-86.4%	16.4µM*
COc1ccccc1-c1nn(Cc2ccccc2)cc1/C=C/C(=O)O	-2.2%	7.9%	8.6%	-0.3%	2.9%	-1.2%
CCn1c(N2CCN(S(=O)(=O)c3ccccc3)CC2)nc2ccccc21	-10.5%	8.3%	1.4%	?	-49.0%	18.4µM*
COc1ccc(/C=C/C(=O)Nc2ccccc2)cc1OC	-3.5%	?	12.6%	0.7%	6.5%	11.6%
COc1ccc(-c2noc(CSc3nc(N)cc(=O)[nH]3)n2)cc1	-7.4%	?	?	16.4µM*	-2.6%	18.4µM*
Cc1ccc(C2=NN3C(=O)c4ccccc4C3C2)cc1 (configuration not stated)	?	8.6%	14.2%	-29.9%	-12.9%	?
COc1ccc(C(=O)NCc2nnnn2-c2ccc(C)c(C)c2)cc1	-2.8%	.	.	?	-2.1%	-26.8%
Cc1ccc(C(=O)Nc2cccc(C(=O)NC3CCCCC3)c2)cc1	-28.6%	-29.8%	?	23.1µM*	-19.0%	?
